Source: PubChem
In the library only some 4.6% were active in any assay of this set; here they are far more common.
ADAM10 inh – human ADAM10 inhibitors, primary screen, biochemical, QFRET, HTS; recombinant ADAM10, EDANS/DABCYL FRET peptide cleavage, 3 h; inhibition, % at 7 µM; Disintegrin and metalloproteinase domain-containing protein 10 (Homo sapiens), O14672; 0.62% of 370,000 active; AID 720582, 2013;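 active means inhibition above a per-campaign cutoff equal to the mean of compounds falling between control-based bounds plus 3 SD, cut at about 20% in these data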;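 further: 0% = DMSO wells while the 100% control is not disclosed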
Target sequence (O14672 214-748 limits assumed): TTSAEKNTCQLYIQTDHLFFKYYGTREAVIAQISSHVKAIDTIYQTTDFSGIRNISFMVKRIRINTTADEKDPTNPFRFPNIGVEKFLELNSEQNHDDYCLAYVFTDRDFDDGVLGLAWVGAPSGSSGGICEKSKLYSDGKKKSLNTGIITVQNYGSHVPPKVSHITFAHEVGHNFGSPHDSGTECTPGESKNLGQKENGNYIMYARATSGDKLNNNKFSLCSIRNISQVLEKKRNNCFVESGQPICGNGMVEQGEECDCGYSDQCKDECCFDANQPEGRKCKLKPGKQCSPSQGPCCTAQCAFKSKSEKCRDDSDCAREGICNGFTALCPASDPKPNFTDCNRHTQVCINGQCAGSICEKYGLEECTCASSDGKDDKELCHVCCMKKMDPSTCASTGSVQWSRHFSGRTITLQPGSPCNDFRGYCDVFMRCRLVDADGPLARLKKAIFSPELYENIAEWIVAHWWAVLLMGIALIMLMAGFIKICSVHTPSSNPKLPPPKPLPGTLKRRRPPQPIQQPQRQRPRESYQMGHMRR
KLK7 zymogen act – proKLK7 zymogen activators, primary screen, biochemical, fluorescence intensity; Kallikrein-7 (Homo sapiens), P49862; purified proKLK7, EDANS-DABCYL substrate fluorescence; 100% is mature enzyme control, 0% vehicle; activation, % at 7 µM; 0.9% of 370,000 active; AID 652039, 2013;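 active means activation above the mean of all tested compounds plus 3 SD, computed per campaign excluding outliers beyond control limits, cut at about 13% in these data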
FAS-TE inh – FAS thioesterase domain inhibitors, primary screen, biochemical, fluorescence intensity, uHTS | Fatty acid synthase (Homo sapiens), P49327 | recombinant FAS-TE, OMFH fluorogenic substrate, fluorescence endpoint | inhibition, % at 15 µM | 0.67% of 360,000 active | AID 602261, 2012;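 active means compounds whose normalised, plate-corrected inhibition of enzyme fluorescence in the single-dose primary screen is 50% or more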;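 further: 0% = DMSO with enzyme and 100% = substrate without enzyme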
NR3A LBD binder – binders of NR3A ligand-binding domain, primary screen, biophysical, differential scanning fluorimetry, uHTS | 2.5% of 340,000 active | AID 1259313, 2017 | Tm shift relative to glycine control, % at 25 µM | NR3A LBD differential scanning fluorimetry, Tm shift; 0% = protein alone, 100% = glycine-bound protein;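 active means melting temperature shift of at least 10% of the positive control shift, at one fixed dose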
ADAM17 inh – ADAM17 inhibitors, primary screen, biochemical, QFRET; Disintegrin and metalloproteinase domain-containing protein 17 (Homo sapiens), P78536; recombinant ADAM17, EDANS/DABCYL FRET peptide cleavage; inhibition, % at 6.95 µM; 0.83% of 370,000 active;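 active means inhibition above the mean of compounds lying between control limits plus 3 SD, set per campaign, cut at about 8.5% in these data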;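 further: 0% = DMSO-only wells as the low control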
KLK7 act conf – proKLK7 zymogen activators, confirmation, biochemical, fluorescence intensity, triplicate | AID 686949, 2013 | purified proKLK7, EDANS-DABCYL substrate fluorescence; scaled: vehicle 0, mature enzyme 100 | 68% of 3,200 active | shares compounds with KLK7 zymogen act | activation, % at 7 µM;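 active means activation, as change over the incubation, above the mean of all tested compounds plus 3 SD, cut at about 13% in these data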
EDANS-DABCYL int – EDANS-DABCYL substrate optical interference, artefact control for kallikrein-7 zymogen activator project, biochemical, fluorescence intensity, high throughput; shares compounds with KLK7 zymogen act; no enzyme, 4 h; solvent 0%, active enzyme control 100%; activation, % at 7 µM; 80% of 3,200 active;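 active means activation above the all-compound mean plus 3 SD, ignoring values outside control-based bounds, cut at about 4.8% in these data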;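 further: value is the 4 h activation minus the activation read at time zero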
K7 EDANS ctr – optically interferes with EDANS-DABCYL fluorescence, kallikrein-7 activator counter-screen; shares compounds with KLK7 zymogen act; EDANS-DABCYL peptide fluorescence interference, no enzyme; EC50, µM; 20% of 250 active; AID 720493;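 active means compounds that raise the fluorescence signal in this interference counterscreen, with EC50 at or below 10 µM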;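 further: intact quenched peptide substrate alone read at 355 nm excitation and 520 nm emission; signal is fluorescence gain from T0 to T4 after four hours at room temperature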
* = called active by the depositor; i = inactive; . = not tested or not shown.

SMILES	ADAM10 inh	KLK7 zymogen act	FAS-TE inh	NR3A LBD binder	ADAM17 inh	KLK7 act conf	EDANS-DABCYL int	others
Cc1ccc(N2C(=O)C(c3c(C)[nH]n(-c4ccccc4)c3=O)(C(F)(F)F)C3=C2CC(C)(C)CC3=O)cc1 (stereo not given)	2.1	-0.7	-1.6	-5.0	-1.1	.	.
COCCN1CCn2c(nc3cc(NC(=O)NC4CCCCC4)ccc32)C1	i	15.5*	-8.4	-0.1	-285.6	-21.6	-14.1
N=c1c(C(=O)NCC2CCCO2)cc2c(=O)n3ccccc3nc2n1Cc1cccnc1 (stereo not given)	i	134.0*	-14.6	0.3	i	34.7*	32.9*
CCO[C@@H]1OC(C(=O)NCc2ccccc2)=C[C@H](c2ccc(Br)cc2)[C@H]1CCCO	12.1	0.8	12.7	-5.8	3.5	.	.
O=C(N[C@@H](Cc1c[nH]c2ccccc12)C(=O)O)c1ccc(Cl)cc1	-4.4	0.8	-6.6	0.2	2.6	.	.
O=c1c2cc(N3CCOCC3)ccc2[nH]c(=S)n1Cc1ccccn1	-265.4	79.6*	-6.9	2.7	-57.1	20.6*	19.7*
O=C(Nc1ccc(Cl)cc1)Nc1ccc2c(c1)OCO2	-1.2	-0.1	1.4	1.7	-6.5	.	.
COCCn1c(=S)[nH]c2ccc(N(C)C)cc2c1=O	-182.4	48.2*	-7.3	-0.6	-58.7	76.0*	74.2*
C=CCC[C@@H](Cc1ccc(F)cc1)C(=O)OC[C@@H](Cc1c[nH]c2ccccc12)NC(=O)[C@H](CC=C)CC(=O)N[C@H](CO)Cc1ccccc1	0.0	0.7	2.0	-4.6	2.9	.	.
C[C@@H]1ON(C)[C@H]2C[C@H]3c4[nH]c5c(-c6ccccc6F)cccc5c4CCN3C(=O)[C@@H]12	-215.4	-2.6	.	.	-61.2	.	.
CC(C)=CCn1c2ccc(NC(=S)NC3CC3)cc2c(=O)n1C	i	18.1*	-6.5	.	i	13.8*	13.9*
CCCCCCCCN1C(=O)[C@@H](CC(=O)NCc2cccs2)C[C@@]2(C(=O)OC)C1=C[C@H](C(C)C)O[C@@H]2C1CC1	-3.1	1.0	.	.	-4.0	.	.
CCc1cc2c(COC(=O)CCNS(=O)(=O)c3cccc(C(F)(F)F)c3)cc(=O)oc2cc1O	i	48.0*	15.6	5.5	-485.8	55.9*	56.6*
O=C(CCCCCN1C(=O)C2C3C=CC(C3)C2C1=O)Nc1cc(F)cc(F)c1 (stereo not given)	0.9	0.1	.	.	0.1	.	.
CC(C)Cn1c(-c2ccc(C#N)cc2)nc2c1c(=O)[nH]c(=O)n2CC(C)C	i	18.1*	1.3	-0.7	-314.6	-8.9	-10.8
O=S(=O)(Nc1ccc(-c2cn3cccnc3n2)cc1)c1ccccc1	i	64.8*	-3.8	-5.8	-425.7	22.2*	22.4*
CC(C)(C)c1ccc(S(=O)(=O)N2CCCC2C(=O)N2CCN(c3ccccc3)CC2)cc1 (stereo not given)	-11.5	-0.3	.	.	-2.3	.	.
CCN(CC)S(=O)(=O)c1ccc(N/N=C/c2ccccc2OCC(=O)O)c([N+](=O)[O-])c1	-3.2	0.1	20.1	-5.9	-2.8	.	.
COc1c(/C=N/Nc2ccc([N+](=O)[O-])cc2[N+](=O)[O-])c(C)nn1-c1ccccc1	-7.0	-0.1	12.4	-9.3	-3.0	.	.
O=C(O)CCCC(=O)OCCCc1cc2ccccc2c(=O)o1	-16.3	0.1	.	.	-6.6	.	.
COc1ccc(S(=O)(=O)NCCc2cn3nc(C)c(C)nc3n2)cc1F	i	20.1*	-3.8	1.3	-357.4	72.6*	81.2*
O=C(c1cc(-c2ccco2)nc2ccccc12)N1CCCC(C(F)(F)F)C1 (stereo not given)	i	47.7*	1.6	1.7	i	66.5*	66.5*
O=C(NCc1nnc(SCC(=O)N2CCCC2)o1)c1ccccc1F	-5.8	62.0*	-6.3	0.7	-6.9	0.4	0.7
